A selection: hits, their analogues and other compounds. The true share with any hit is near 4.8%.
hgDAF12 agonist = H. glycines DAF-12 receptor agonists, primary screen, cell-based, luminescence, HEK293, GAL4 fusion, UAS-luciferase. Nuclear hormone receptor DAF-12 (Heterodera glycines), GAL4 fusion. HEK293 GAL4-hgDAF12 UAS-luciferase reporter, agonist luminescence; normalized to butyrate control. 370,000 tested, 1.8% active. AID 687014, 2013. activation, % at 6.8 µM;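 active = activation above a cutoff set at the mean of all screened compounds plus 3 SD, cut at about 10% in these data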;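 note: 0% = DMSO wells and 100% = sodium butyrate wells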
Rev-erbA mod = modulators of Rev-erb alpha DNA binding, primary screen, biochemical, FITC-DNA, fluorescence polarization, uHTS; Nuclear receptor subfamily 1 group D member 1 (Homo sapiens), P20393; Rev-erbα–FITC-DNA binding, 90 min; activity, % at 10 µM; 370,000 tested, 0.79% active; AID 1259318, 2017;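 active = activity above about 14%, limit read from the data; passing the limit was not always enough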;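 note: 0% = DMSO wells with 35 nM protein and 100% = DMSO wells with 750 nM protein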
hcDAF12 agonist = H. contortus DAF-12 nuclear receptor activators, primary screen, cell-based, luminescence, HEK293, lit1-tk-luc reporter; AID 652067, 2013; HEK293 hcDAF-12 lit1-tk-luc reporter; 0% DMSO, 100% Δ7-dafachronic acid; activation, % at 6.8 µM; 370,000 tested, 1.4% active;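 active = activation above the mean of all tested compounds plus 3 SD, cut at about 5.5% in these data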;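 note: 100% = response to 3 µM Δ7-dafachronic acid high control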
DAX1 inh-1 = DAX1 (NR0B1) inhibitors, primary screen, cell-based, HEK293, Gal4-DAX1, luciferase luminescence | 340,000 tested, 0.99% active | inhibition, % at 6.75 µM | AID 504766, 2011 | Nuclear receptor subfamily 0 group B member 1 (Homo sapiens), P51843 | HEK293 Gal4-DAX1 luciferase reporter;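 active = inhibition above the mean over all tested compounds plus 3 SD, cut at about 4.2% in these data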;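 note: 0% = DAX1-transfected cells with DMSO and 100% = empty-vector control cells with DMSO; inhibition shows as a rise in luminescence from relieved DAX1 repression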
Target sequence (P51843 207-470 limits assumed): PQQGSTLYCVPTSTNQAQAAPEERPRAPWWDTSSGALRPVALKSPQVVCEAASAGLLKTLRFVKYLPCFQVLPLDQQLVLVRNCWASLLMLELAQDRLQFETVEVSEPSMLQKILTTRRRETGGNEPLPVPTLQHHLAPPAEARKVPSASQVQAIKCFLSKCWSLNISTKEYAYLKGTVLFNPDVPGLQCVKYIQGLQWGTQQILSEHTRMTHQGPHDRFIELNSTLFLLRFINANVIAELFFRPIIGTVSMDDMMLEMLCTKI
DAX1 inh-2 = DAX1 (NR0B1) inhibitors on StAR promoter, primary screen, cell-based, luminescence, SF-1 (NR5A1), full-length DAX-1; 370,000 tested, 1.1% active; inhibition, % at 6.8 µM; HEK293T StAR-luciferase reporter, SF-1/DAX-1 repression relief;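 active = inhibition above the mean over all tested compounds plus 3 SD, cut at about 3.6% in these data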;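 note: 0% = DAX-1 cells with DMSO and 100% = cells lacking DAX-1 with DMSO; higher inhibition means more luminescence from relief of DAX-1 repression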
ssDAF-12 act = S. stercoralis DAF-12 nuclear receptor activators, primary screen, cell-based, luminescence, HEK293, GRIP1 co-expression, lit1-tk-luc. Nuclear hormone receptor DAF-12 (Strongyloides stercoralis). HEK293 ssDAF-12/GRIP1 lit1-tk-luc reporter; % of 3 µM dafachronic acid response. activation, % at 6.8 µM. 370,000 tested, 1% active;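 active = activation above the mean over all tested compounds plus 3 SD, cut at about 0.9% in these data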;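 note: 0% = DMSO-only wells and 100% = 3 µM delta7-dafachronic acid wells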
* = called active by the depositor; . = no result given.

SMILES | hgDAF12 agonist | Rev-erbA mod | hcDAF12 agonist | DAX1 inh-1 | DAX1 inh-2 | ssDAF-12 act
Cc1ccccc1NC(=O)c1cccc(C(=O)Nc2ccccc2C)c1 | 0 | -1 | -1 | 1 | 0 | -2
CCN1CCN(C(=O)c2cc3c(=O)n4ccccc4nc3s2)CC1 | 0 | 1 | 3 | 0 | 1 | 0
COc1cc(C2C3=C(COC3=O)OC(C)(C)Oc3cc4c(cc32)OCO4)cc(OC)c1OC (stereo not given) | -5 | 5 | -1 | 0 | 4.1* | 0
COc1ccc(Cn2cc(CN3[C@@H](Cc4ccccc4)COc4cc(Br)ccc4S3(=O)=O)nn2)cc1 | 1 | 5 | -2 | . | -1 | -1
N#Cc1ccccc1OCC(=O)OCC(=O)c1c[nH]c2ccccc12 | 2 | 0 | 2 | 0 | 4.1* | 0
O=C(COc1ccccc1)NC(=S)Nc1cccc([N+](=O)[O-])c1 | 6 | 1 | -1 | -1 | -1 | -1
COC(=O)c1ccc2nc(-c3cccc(Cl)c3)c(Cc3cccc(F)c3)n2c1 | 5 | 1 | 2 | . | 3 | 0
S=C(Nc1ccccc1Oc1ccccc1)Nc1cccc(Cl)c1Cl | 0 | 2 | 4 | 0 | 0 | 1.0*
CC(C)(C)c1ccc(-c2nnc(SCC(=O)Nc3ccc(S(=O)(=O)Nc4nccs4)cc3)n2-c2ccc(Cl)cc2)cc1 | 3 | 0 | -1 | . | 1 | -1
O=C(CSc1nc2ccccc2c(=O)n1-c1ccc(Cl)cc1)NNC(=S)Nc1ccccc1 | 1 | 2 | 0 | . | -1 | -2
Cc1nnc(SCc2cccc3ccccc23)s1 | 3 | 0 | 2 | 7.0* | 1 | -1
CC(=O)C(C(c1ccccc1)N1CCCc2ccccc21)N1CCOCC1 (stereo not given) | 0 | -2 | 3 | 0 | 0 | 1.1*
Cn1c(SCC(=O)NCCc2ccccc2)ncc(C(=O)Nc2ccc(F)cc2)c1=O | 2 | 11 | 3 | 0 | 2 | 0.9*
CCN(CC)c1nc(-c2cccc(OC)c2O)nc2ccccc12 | 2 | 8 | 4 | 0 | 1 | 0
Clc1cccc(CNc2ccn3nc(-c4ccccc4)cc3n2)c1 | 8 | 5 | 3 | . | 2 | -1
CC(C)=CC(=O)Nc1nnc(-c2ccccc2C)s1 | 6 | -1 | 0 | 5.2* | 2 | -1
O=C(Nc1cccnc1)c1ccc2ccccc2c1O | 9 | -4 | 2 | 4.3* | 1 | 1
COC(=O)C[C@H]1CC[C@@H]2[C@H](COc3ccc(NC(=O)C(C)C)cc3C(=O)N2C)O1 | -1 | 0 | 0 | . | 0 | -1
O=S1(=O)c2ccc(N3CCN(Cc4ccccc4F)CC3)cc2Oc2ccccc2CN1Cc1cn(Cc2cccc(C(F)(F)F)c2)nn1 | 0 | 11 | -2 | . | -2 | -1
COc1ccc(/C(C)=N/Nc2nc3ccccc3nc2C)cc1 | 3 | 0 | 5.8* | 4 | 0 | 1.1*
O=C(C[n+]1ccc2ccccc2c1)c1ccccc1 | 9 | 2 | 4 | 4.8* | 1 | 1
COc1ccc(C(=O)N(C)[C@H]2C[C@H]3c4[nH]c5c(-c6ccccc6)cccc5c4CCN3C(=O)[C@H]2[C@H](C)O)cc1 | -4 | 0 | 1 | . | 0 | -1
Cc1ccccc1NC(=O)C(=O)NCCCN1CCCC1=O | 0 | 3 | 3 | 1 | 3.7* | 0
COc1ccc(NC(=O)C(c2cc3ccccc3o2)n2c(=O)c(-c3cc4ccccc4[nH]3)nc3ccccc32)cc1 (stereo not given) | 3 | -1 | 5.8* | . | 0 | 1.3*
COc1ccc(-c2nc3nc(C)cc(C)n3n2)cc1 | 3 | 1 | 5.7* | 1 | 1 | 0
SMILES | hgDAF12 agonist | Rev-erbA mod | hcDAF12 agonist | DAX1 inh-1 | DAX1 inh-2 | ssDAF-12 act
COC(=O)c1ccc(-c2cc3onc(-c4ccccc4)c3c(=O)n2C)cc1 | 1 | -5 | 0 | 2 | 0 | 0
O=C(NCCCN1CCOCC1)c1ccc2ccccc2c1 | 3 | -5 | -2 | 2 | 1 | 0
COc1ccc(C2Nc3ccccc3C(=O)N2Cc2ccc(C)o2)cc1COc1c(C)cccc1C (stereo not given) | 0 | 3 | 1 | . | . | -2
NC(N)=NS(=O)(=O)c1ccc(N/C=C\C(=O)c2ccncc2)cc1 | 2 | 1 | -1 | 6.9* | -1 | -1
CSCCC(c1nc2ccccc2[nH]1)n1c(-c2ccc3ncccc3c2)nc2ccccc21 (stereo not given) | 11* | -5 | 2 | . | 3 | 0
CCOC(=O)CC[C@@H]1CC[C@]2(CCCN(C(=O)C3CCCC3)C2)O1 | 3 | -1 | 2 | . | 0 | -1
CCCNC(=O)C1CC(c2ccccc2[N+](=O)[O-])=NO1 (stereo not given) | 2 | -5 | 3 | 1 | 0 | -1
Cc1ccc(NC(=O)COC(=O)CCCC2=NS(=O)(=O)c3ccccc3N2)cc1C | 0 | 6 | 3 | 0 | 0 | -1
Cc1ccc(N2NC(C)(c3cccs3)NC2=S)cc1 (stereo not given) | -2 | -2 | 3 | 4.3* | 0 | 0
COc1ccc(N2C[C@@]3(O)CC[C@@H](O)[C@@H](OC)[C@@H]3[C@@](C)(O)[C@@H]2CC=C(C)C)cc1 | 2 | -3 | 3 | . | 0 | -1
O=C(CSC1=NCCS1)Nc1nc2ccccc2s1 | 4 | 0 | 1 | 1 | 0 | 1.2*
C=CCn1c(COc2ccc(C)cc2)nnc1SCc1ccc([N+](=O)[O-])cc1 | -2 | -5 | -1 | . | -2 | -2
Cc1cccc(C(=O)OCC(=O)NCC2COc3ccccc3O2)c1 (stereo not given) | -2 | 1 | 3 | 0 | 4.3* | -1
c1ccc(NN=C2c3ccccc3-c3ccccc32)cc1 | 2 | 5 | 5.7* | 0 | 0 | 1
COc1ccc(-c2nc(-c3ccccc3)[nH]c(=O)c2C#N)cc1 | 3 | -4 | 0 | 3 | -1 | 0
CN(C)c1ccc(N=Nc2cccc(F)c2)cc1 | 11* | 12 | 5.6* | 1 | 3 | 1.4*
CC(=O)NS(=O)(=O)c1ccc(NS(=O)(=O)c2ccc3ccccc3c2)cc1 | 0 | 4 | 0 | 4.7* | 0 | -1
CCN(C[C@H]1[C@@H](c2ccc(C3=CCCC3)cc2)[C@H](CO)N1c1nc(C)c(C)s1)S(=O)(=O)c1ccccc1[N+](=O)[O-] | 0 | -1 | 3 | . | 0 | -1

Screening data from PubChem BioAssay.
